An excerpt weighted towards active compounds, which were near 7.9% of everything screened.
KB-3-1 tox: qHTS assay for MDR1-selective chemotherapeutics: Primary screen using the parental adenocarcinoma cell KB-3-1; KB-3-1 viability, CellTiter-Glo ATP luminescence, 72 h; Potency, µM (top dose mostly 46.1 µM), hits mostly cytotoxic; hit rate 1.4% among 400,000; AID 1347075, 2019; note: % is set by controls: 0 for no effect and ±100 for the full control effect; nearly all actives have a fitted effect of over 60% in size
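KB-3-1 cells, DMEM (no phenol red) + 10% FBS; compound by pin transfer, 72 h, 37 °C. Readout: CellTiter-Glo luminescence after 10 min. Data normalized, curve-fitted.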
KB-V1 MDR tox: qHTS assay for MDR1-selective chemotherapeutics: Primary screen using the drug-selected MDR subline cells KB-V1; KB-V1 MDR cells viability, CellTiter-Glo, 72 h; Potency, µM (series often up to 46.1 µM), usual class: cytotoxic; hit rate 3.4% among 400,000; AID 1347076, 2019; note: % is set by controls: 0 for no effect and ±100 for the full control effect; nearly all actives have a fitted effect of over 60% in size
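Cells of the MDR subline KB-V1 are plated, dosed with compound at multiple concentrations, and incubated 72 h at 37 degrees C; CellTiter-Glo is then added and luminescence read after 10 min.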
SW480 rereplic: A quantitative high throughput screen for small molecules that induce DNA re-replication in SW480 colon adenocarcinoma cells. SW480 DNA re-replication, Hoechst DNA content imaging, 48 h. Potency, µM (titrated, usually from 46.1 µM), for the others: at the highest dose re-replication activation, most hits filed as activators. hit rate 1.8% among 340,000. AID 624297, 2012; note: % of control where 0% means no effect; nearly all actives have a fitted effect of over 55% in size
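SW480 cells exposed to compounds for 48 hr at 37 C, 5% CO2, then Hoechst-stained 40 min. Nuclear DNA content imaged by fluorescence scanning (405 nm excitation, 500-530 nm emission); re-replication scored as increased high-intensity nuclei.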
HT1080-NT tox: qHTS for induction of synthetic lethality in tumor cells producing 2HG: qHTS for the HT-1080-NT fibrosarcoma cell line; HT-1080-NT fibrosarcoma viability, CellTiter-Glo ATP luminescence, 48 h; Potency, µM (doses to about 46.1 µM), for inactives: top-dose activity, negative = less viability, usual class: cytotoxic; hit rate 1.6% among 360,000; AID 686970, 2013;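 note: NT is the 2HG producing partner of a matched IDH1 knockdown line; 0% = DMSO-treated cells and -100% = media-only wells without cells; nearly all actives have a fitted effect of over 55% in size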
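Compounds were tested in concentration-response format on HT-1080-NT cells for 48 hours at 37 degrees C. Cell viability came from CellTiter-Glo luminescence; curves were classified by r2, response magnitude and activity.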
HT1080 IDH1KD tx: qHTS for induction of synthetic lethality in tumor cells producing 2HG: qHTS for the HT-1080-IDH1KD cell line. hit rate 2% among 360,000. Potency, µM (highest dose often 46.1 µM), for the others: top-dose activity, negative = toxicity, actives largely listed as cytotoxic. HT-1080 IDH1 knockdown viability, ATP luminescence, 48 h;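 note: 0% = DMSO wells and -100% = cell-free medium wells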
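Cytotoxicity counter-line: IDH1KD HT-1080, 48 h, CellTiter-Glo. Curves classed by r2, magnitude and activity.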
MCF10A rerep: A quantitative high throughput screen for small molecules that induce DNA re-replication in MCF 10a normal breast cells. MCF 10A DNA re-replication, Hoechst nuclear intensity, 48 h. Potency, µM (top dose mostly 46.1 µM), inactives show at the highest dose activity, positive = re-replication, most hits filed as activators. hit rate 2.9% among 350,000; note: % of control where 0% means no effect; nearly all actives have a fitted effect of over 50% in size
* hit, by the source's call; i = inactive; ? = inconclusive; . = no result shown; [ ] = remark or other dose. Calls come from the whole dose curve; as a rule, active = well fitted curve in the direction sought with a large enough effect; inconclusive = small, poorly fitted or top-dose-only effect, or another doubt; inactive = no such curve, though single readings can be large; an effect the other way counts as inactive or inconclusive. Potency is the fitted concentration of half-maximal effect.

SMILES	KB-3-1 tox	KB-V1 MDR tox	SW480 rereplic	HT1080-NT tox	HT1080 IDH1KD tx	MCF10A rerep
O=S(=O)(c1ccccc1)N1CCC(O)(CN2CCN(c3ccccc3)CC2)CC1	i	i	2.9%	8.0%	4.7%	1.7%
COc1cc(CN2CCN(C(O)(c3ccccc3)c3ccccc3)CC2)cc(OC)c1OC	i	i	?	-5.6%	-10.7%	?
O=C(/C=C/c1ccccc1)NC(NC(=S)Nc1ccc(Cl)cc1)C(Cl)(Cl)Cl (stereo unspecified)	?	?	?	?	18.4µM*	16.4µM*
Cc1ccc(-c2cc(C(F)F)nc(N3CCOCC3)n2)cc1	i	i	10.5%	-2.9%	-11.4%	?
O=C(c1ccc2c(c1)OCCO2)N1CCN(S(=O)(=O)c2c(F)cccc2F)CC1	i	i	-8.5%	.	.	?
Cn1c(=O)c2cc(NC(=O)Nc3cccnc3)ccc2n1Cc1ccc(Cl)cc1	i	i	.	-8.7%	-4.4%	.
S=C(NCc1ccc2[nH]c3c(c2c1)CCCC3)Nc1ccccc1Cl	?	?	5.4%	-9.2%	-13.9%	3.66µM*
O=[N+]([O-])c1cc(-n2cnnn2)ccc1N1CCC(Cc2ccccc2)CC1	i	23.1µM*	?	-3.3%	-14.5%	23.8%
NC(=O)C1CCN(C(=O)Nc2ccccc2)CC1	.	.	2.3%	.	.	0.9%
CC(=O)Nc1ccc(S(=O)(=O)NCCSCc2c(Cl)cccc2Cl)cc1	9.2µM*	5.8µM*	6.4%	-15.7%	?	23.1µM*
COc1cccc(NC(=O)CCCN2C(=O)C3CC=CCC3C2=O)c1 (stereo unspecified)	i	?	-2.3%	?	10.3µM*	3.7%
COc1ccccc1CN1CC(C(=O)NCC2CCCO2)CC1=O (stereo unspecified)	i	i	3.7%	0.0%	11.8%	8.9%
CC1CCN(CCCOc2ccc(Cl)cc2Br)CC1	i	i	-1.0%	?	23.1µM*	0.6%
CCC1CCCCN1C(=O)c1cc(-c2ccc(Cl)c(Cl)c2)on1 (stereo unspecified)	i	20.6µM*	5.4%	10.6%	-18.4%	?
CC(C)C[C@H]1CNC(=S)N1CC1CCN(CC2CCCC2)CC1	i	i	0.0259µM*	-1.6%	6.7%	?
CCOc1ccc(C(=O)C(CN2CCOCC2)c2ccccc2)cc1 (stereo unspecified)	?	?	5.17µM*	-9.5%	9.2µM*	7.31µM*
CC(=O)Nc1ccc(-n2cc3c(c2-c2ccc(C)cc2)c(=O)n(C)c(=O)n3C)cc1	i	i	.	.	.	.
CCOc1ccccc1NC(C)C(=O)Nc1cc(C(F)(F)F)ccc1N1CCOCC1 (stereo unspecified)	?	5.8µM*	-32.4%	-3.3%	-24.2%	11.3%
NC(=O)c1cc([N+](=O)[O-])ccc1NCc1cccc2ccccc12	i	?	-31.5%	-14.9%	-29.2%	?
Cc1ccc(C(=O)N/C(=C/c2ccc(-c3cccc([N+](=O)[O-])c3)o2)C(=O)NC(C)C)cc1	i	3.66µM*	-0.1%	-0.2%	-10.3%	20.0%
CCc1ccc(CN(C)C(=O)c2cc(COc3cc(C)c(Cl)c(C)c3)on2)nc1	i	i	-4.0%	?	?	23.1µM*
S=C1NC2(CCCC2)N=C1c1ccccc1	i	i	-14.0%	-3.4%	1.3%	-2.4%
CC(C)C(C)NC(=O)COc1ccc(-c2ccccc2)cc1 (stereo unspecified)	i	?	3.5%[9.22 µM]	0.7%	-1.2%	17.9%
CC1CCCCN1C(=O)c1cc(-c2ccc(Cl)c(Cl)c2)on1 (stereo unspecified)	i	18.4µM*	9.2%	22.1%	18.1%	?
CCc1cc(C(=O)OC)c(NC(=O)C2CC(=O)NN2Cc2ccccc2)s1 (stereo unspecified)	i	?	3.5%	2.5%	-4.2%	0.5%
SMILES	KB-3-1 tox	KB-V1 MDR tox	SW480 rereplic	HT1080-NT tox	HT1080 IDH1KD tx	MCF10A rerep
CCN(C[C@H]1N[C@@](Cc2ccccc2)(C(=O)OC)[C@H]2C(=O)N(Cc3ccccc3)C(=O)[C@@H]12)C(=O)Nc1ccc(Cl)cc1	?	?	18.4µM*	?	?	?
COc1ccc(-c2c3c(=O)n(C)c(=O)n(C)c3cn2Cc2ccccn2)cc1	i	i	?	0.6%	2.6%	18.4µM*
O=C(N/N=C/c1cccs1)c1c[nH]c2ccccc12	i	?	-0.6%	13.2%	23.6%	3.4%
CC1=C(C(=O)OCc2ccccc2)C(c2ccccc2)NC(=O)N1CCCC(=O)O (stereo unspecified)	i	i	?	21.8%	4.3%	0.5%
COc1ccc(Cl)cc1NS(=O)(=O)c1ccc2[nH]c3c(c2c1)CCCC3	i	i	.	.	.	.
Cc1cc(N2CCOCC2)nc2ccc(NC(=S)NC(C)C)cc12	i	i	-11.0%	1.1%	0.0%	23.1µM*
COc1ccc(CCNC(=O)COc2cc(C)cc3oc(=O)cc(C)c23)cc1	i	i	-16.1%	11.4%	4.6%	3.1%
CC(=O)c1sc(N/N=C\c2ccc(Br)cc2)nc1C	i	i	?	8.4%	6.2%	18.4µM*
COc1cc(C(=O)c2cc3c(cc2C)OCO3)cc(OC)c1OC	0.164µM*	0.411µM*	.	?	?	.
COc1cc2c(cc1NC(=O)c1ccccc1-c1ccccc1C(=O)O)-c1ccccc1C2	i	i	.	-11.8%	-18.7%	.
Cc1ccc(S(=O)(=O)N2CC3(C)CN(S(=O)(=O)c4ccc(C)cc4)CC(C)(C2)C3=O)cc1	i	0.731µM*	7.2%	-10.1%	-25.2%	5.8%
CCOC(=O)c1c(CCl)nc2ccccc2c1-c1ccccc1	i	i	?	-8.3%	-14.7%	?
CC(=O)Nc1cc(C(=O)NCc2ccco2)ccc1Sc1ccc(Cl)cc1	i	?	-10.2%	-3.5%	-3.9%	14.7%
Cc1oc(C(C)(C)C)cc1C(=O)Nc1ccc2c(c1)OCO2	i	i	-9.6%	-17.5%	-16.8%	0.3%
COc1ccc(/C=N/NC(=O)c2nc(-c3ccccc3)n(-c3ccccc3)n2)cc1	i	i	-8.0%	0.4%	9.3%	5.9%
O=C(O/N=C\c1ccc(N2CCCCC2)c([N+](=O)[O-])c1)c1ccc(Cl)cc1Cl	i	?	?	0.5%	13.9%	-5.5%
